What all share (assay): DAPPL (digital affinity profiling via proximity ligation, sequencing); 10 mM Tris-HCl pH 7.5, 50 mM NaCl, 1 mM DTT, 4% glycerol, room temperature, 30 min; GST-TFs on glutathione beads, 16-mer random dsDNA library, 0.1% formaldehyde crosslink after washing; high values mean tight binding
Settings in all cases: protein: recombinant; tags: N-terminal GST; dsDNA, one strand shown

The target of one assay is T1, FLI1 (Homo sapiens, UniProt Q01543 1-452).
T1 sequence: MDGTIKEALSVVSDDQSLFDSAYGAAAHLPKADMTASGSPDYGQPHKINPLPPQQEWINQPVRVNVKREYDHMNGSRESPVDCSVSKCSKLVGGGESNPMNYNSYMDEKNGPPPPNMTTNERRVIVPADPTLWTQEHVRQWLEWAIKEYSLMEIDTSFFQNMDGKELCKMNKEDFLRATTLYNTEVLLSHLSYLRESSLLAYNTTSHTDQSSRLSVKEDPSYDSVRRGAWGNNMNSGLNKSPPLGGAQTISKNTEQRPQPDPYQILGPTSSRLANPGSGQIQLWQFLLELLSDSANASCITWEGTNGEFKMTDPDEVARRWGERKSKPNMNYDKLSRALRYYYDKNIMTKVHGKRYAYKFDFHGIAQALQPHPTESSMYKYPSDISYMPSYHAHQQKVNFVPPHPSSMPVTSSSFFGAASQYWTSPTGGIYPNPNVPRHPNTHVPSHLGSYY
The gist of the method:
(§1)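 Pools were built from human transcription factors expressed in yeast as GST fusions, captured on glutathione beads and DNA-barcoded, along with a tag-only sample. Incubation with 200 nmole of a 16-mer random double-stranded DNA library lasted 30 min at room temperature in Tris/NaCl/DTT/glycerol buffer, and was followed by washing, 0.1% formaldehyde crosslinking, proximity ligation, PCR amplification and Illumina NextSeq500 sequencing. Binding signal is the quotient of each hexamer's read frequency for a factor and its frequency for the tag-only sample.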

The target of the next assay is T2, GABPA (Homo sapiens, UniProt Q06546 1-454).
T2 sequence: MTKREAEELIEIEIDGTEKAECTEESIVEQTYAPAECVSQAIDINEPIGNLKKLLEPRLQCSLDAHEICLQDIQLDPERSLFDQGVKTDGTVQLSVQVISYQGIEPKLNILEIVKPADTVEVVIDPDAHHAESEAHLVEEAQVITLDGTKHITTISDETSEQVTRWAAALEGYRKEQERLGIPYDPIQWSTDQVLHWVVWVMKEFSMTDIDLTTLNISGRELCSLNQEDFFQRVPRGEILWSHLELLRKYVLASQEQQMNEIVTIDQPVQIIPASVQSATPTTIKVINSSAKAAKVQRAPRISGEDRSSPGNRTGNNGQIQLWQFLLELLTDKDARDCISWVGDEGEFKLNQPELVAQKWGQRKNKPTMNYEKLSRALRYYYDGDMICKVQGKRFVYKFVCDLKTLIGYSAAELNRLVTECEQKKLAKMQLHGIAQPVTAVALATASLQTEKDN
The procedure, abridged:
as §1

The next assay has as its target T3, ERG (Homo sapiens, UniProt P11308 1-479).
T3 sequence: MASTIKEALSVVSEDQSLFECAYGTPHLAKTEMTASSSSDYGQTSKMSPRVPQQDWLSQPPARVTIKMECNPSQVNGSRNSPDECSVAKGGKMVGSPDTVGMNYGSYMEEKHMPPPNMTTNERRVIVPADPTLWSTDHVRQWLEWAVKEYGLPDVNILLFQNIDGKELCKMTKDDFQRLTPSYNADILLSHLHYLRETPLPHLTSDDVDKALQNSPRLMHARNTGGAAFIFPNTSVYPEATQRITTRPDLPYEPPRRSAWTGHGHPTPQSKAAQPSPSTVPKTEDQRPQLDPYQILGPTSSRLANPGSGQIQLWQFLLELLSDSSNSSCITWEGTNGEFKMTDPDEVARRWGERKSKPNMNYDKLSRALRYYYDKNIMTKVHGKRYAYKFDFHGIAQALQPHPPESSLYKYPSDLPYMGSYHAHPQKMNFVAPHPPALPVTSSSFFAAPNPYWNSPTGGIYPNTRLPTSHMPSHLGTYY
The gist of the method: as §1

Another assay addresses ELF1 (Homo sapiens, UniProt P32519 1-619). The procedure, abridged: as §1
For a further assay, the target named is T4, EHF (Homo sapiens, UniProt Q9NZC4 1-300).
T4 sequence: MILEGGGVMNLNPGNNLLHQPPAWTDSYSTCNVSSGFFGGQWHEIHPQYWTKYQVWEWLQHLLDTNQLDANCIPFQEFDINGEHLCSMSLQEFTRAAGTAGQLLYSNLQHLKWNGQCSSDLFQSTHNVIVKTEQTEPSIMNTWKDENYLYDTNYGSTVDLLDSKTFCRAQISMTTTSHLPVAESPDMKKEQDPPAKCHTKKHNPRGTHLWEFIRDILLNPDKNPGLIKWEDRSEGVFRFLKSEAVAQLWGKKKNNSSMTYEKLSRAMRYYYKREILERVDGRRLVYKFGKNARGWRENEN
The procedure, abridged:
as §1

Another assay has as its target SPI1 (Homo sapiens, UniProt P17947 1-270). The procedure, abridged:
as §1

For a further assay, the target named is T5, ELK3 (Homo sapiens, UniProt P41970 1-407).
T5 sequence: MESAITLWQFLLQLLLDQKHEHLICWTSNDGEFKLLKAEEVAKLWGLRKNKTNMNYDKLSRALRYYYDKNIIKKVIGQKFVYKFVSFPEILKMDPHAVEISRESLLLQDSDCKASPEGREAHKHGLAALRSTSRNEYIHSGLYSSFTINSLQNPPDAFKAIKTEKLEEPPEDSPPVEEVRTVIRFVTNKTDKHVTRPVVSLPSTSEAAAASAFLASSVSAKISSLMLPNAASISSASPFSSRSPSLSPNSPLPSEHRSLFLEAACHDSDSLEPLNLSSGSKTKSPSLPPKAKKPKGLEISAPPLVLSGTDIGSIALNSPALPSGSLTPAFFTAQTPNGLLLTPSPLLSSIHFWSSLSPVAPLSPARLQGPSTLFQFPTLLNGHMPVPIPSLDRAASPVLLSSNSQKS
The procedure, abridged:
as §1

In the next assay the target is ETV5 (Homo sapiens, UniProt P41161 1-510). The procedure, abridged:
as §1

The target in the next assay is T6, SPIC (Homo sapiens, UniProt Q8N5J4 1-248).
T6 sequence: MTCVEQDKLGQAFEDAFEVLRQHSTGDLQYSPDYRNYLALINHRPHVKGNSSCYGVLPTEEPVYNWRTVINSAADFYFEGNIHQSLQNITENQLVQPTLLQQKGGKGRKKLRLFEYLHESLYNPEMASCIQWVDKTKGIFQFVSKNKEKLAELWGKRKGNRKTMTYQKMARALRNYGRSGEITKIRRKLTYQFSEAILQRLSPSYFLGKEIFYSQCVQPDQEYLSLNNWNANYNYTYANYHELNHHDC
The gist of the method:
as §1

Another assay concerns the target T7, ETS2 (Homo sapiens, UniProt P15036 1-469).
T7 sequence: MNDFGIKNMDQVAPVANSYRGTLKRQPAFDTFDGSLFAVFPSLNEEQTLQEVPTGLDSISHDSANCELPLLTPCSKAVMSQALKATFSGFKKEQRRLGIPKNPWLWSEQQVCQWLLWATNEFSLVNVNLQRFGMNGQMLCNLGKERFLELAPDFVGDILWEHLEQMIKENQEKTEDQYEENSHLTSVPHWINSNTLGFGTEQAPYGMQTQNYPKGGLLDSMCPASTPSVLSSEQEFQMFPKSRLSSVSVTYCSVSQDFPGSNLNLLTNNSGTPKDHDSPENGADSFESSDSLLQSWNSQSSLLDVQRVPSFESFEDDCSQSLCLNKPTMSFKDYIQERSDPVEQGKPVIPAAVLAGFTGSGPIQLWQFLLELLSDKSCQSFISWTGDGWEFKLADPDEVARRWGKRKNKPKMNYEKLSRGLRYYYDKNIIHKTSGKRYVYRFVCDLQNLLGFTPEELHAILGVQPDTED
The gist of the method:
as §1

For another assay, the target named is T8, ELF5 (Homo sapiens, UniProt Q9UKW6-2 1-255).
T8 sequence: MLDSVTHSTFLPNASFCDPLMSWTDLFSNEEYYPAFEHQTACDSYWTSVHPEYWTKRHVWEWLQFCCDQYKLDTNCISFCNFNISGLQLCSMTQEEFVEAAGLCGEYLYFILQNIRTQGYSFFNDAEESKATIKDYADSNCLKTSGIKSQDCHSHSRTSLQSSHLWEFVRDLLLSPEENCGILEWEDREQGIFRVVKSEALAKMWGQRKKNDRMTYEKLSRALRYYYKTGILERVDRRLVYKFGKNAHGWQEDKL
The gist of the method: as §1

For the next assay, the target named is T9, ETV3 (Homo sapiens, UniProt P41162-2 1-143).
T9 sequence: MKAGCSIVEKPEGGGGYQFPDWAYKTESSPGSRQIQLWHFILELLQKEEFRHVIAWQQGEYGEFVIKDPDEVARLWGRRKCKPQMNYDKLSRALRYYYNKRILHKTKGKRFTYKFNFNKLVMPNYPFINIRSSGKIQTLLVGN
The procedure, abridged:
as §1

A further assay concerns the target ETV6 (Homo sapiens, UniProt P41212 1-452). The procedure, abridged: as §1

ETV6, sequence (P41212 whole entry): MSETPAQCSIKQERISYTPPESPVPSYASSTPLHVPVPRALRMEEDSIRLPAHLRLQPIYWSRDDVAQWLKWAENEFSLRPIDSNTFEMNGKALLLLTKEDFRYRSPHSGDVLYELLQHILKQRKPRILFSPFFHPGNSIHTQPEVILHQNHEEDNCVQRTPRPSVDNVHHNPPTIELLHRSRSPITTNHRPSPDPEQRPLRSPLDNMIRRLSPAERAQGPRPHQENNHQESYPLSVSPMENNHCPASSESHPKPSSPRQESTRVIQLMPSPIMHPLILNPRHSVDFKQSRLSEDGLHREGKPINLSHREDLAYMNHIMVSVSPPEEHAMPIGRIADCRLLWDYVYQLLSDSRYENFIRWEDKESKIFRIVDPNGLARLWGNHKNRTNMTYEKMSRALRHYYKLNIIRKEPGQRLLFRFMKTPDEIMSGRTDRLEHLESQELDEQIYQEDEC
ETV5, sequence (P41161 whole entry): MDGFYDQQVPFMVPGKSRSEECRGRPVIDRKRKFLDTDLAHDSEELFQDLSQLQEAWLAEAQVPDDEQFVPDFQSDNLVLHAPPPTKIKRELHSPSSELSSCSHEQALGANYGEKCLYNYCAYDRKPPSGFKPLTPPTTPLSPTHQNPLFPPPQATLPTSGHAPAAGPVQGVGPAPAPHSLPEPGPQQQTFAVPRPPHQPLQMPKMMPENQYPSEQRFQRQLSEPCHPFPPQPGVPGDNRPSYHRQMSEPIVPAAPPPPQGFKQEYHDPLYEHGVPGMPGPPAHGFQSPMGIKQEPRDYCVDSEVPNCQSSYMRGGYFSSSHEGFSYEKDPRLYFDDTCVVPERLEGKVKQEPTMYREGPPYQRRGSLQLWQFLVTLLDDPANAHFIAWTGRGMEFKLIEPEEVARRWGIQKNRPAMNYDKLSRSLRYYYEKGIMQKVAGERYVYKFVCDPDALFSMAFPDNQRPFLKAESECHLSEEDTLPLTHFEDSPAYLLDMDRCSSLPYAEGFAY
ELF1, sequence (P32519 whole entry): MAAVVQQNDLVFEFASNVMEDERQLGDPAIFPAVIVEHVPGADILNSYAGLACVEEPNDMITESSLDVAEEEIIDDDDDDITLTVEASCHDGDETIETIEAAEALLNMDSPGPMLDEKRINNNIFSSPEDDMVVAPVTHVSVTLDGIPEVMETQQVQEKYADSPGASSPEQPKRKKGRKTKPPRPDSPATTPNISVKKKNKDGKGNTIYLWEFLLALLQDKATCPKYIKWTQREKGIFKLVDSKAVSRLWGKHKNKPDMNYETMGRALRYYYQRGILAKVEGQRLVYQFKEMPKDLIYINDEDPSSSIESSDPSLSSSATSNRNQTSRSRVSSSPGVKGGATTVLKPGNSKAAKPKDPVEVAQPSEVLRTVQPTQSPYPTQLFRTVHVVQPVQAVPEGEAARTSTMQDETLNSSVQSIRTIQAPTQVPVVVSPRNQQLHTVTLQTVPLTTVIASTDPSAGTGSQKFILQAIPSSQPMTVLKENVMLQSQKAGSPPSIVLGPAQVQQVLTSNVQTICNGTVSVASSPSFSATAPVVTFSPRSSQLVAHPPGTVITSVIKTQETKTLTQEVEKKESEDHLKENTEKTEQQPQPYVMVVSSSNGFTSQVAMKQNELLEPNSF

Regarding GGTTAT, the binding signal with FLI1 is 1.07 fold enrichment (6-mer frequency, TF over GST control); in the assay with GABPA, 1.03 fold enrichment (6-mer frequency, TF over GST control); with ERG, 1.04 fold enrichment (6-mer frequency, TF over GST control); with ELF1, 1.01 fold enrichment (6-mer frequency, TF over GST control); with EHF, 1.03 fold enrichment (6-mer frequency, TF over GST control); with SPI1 it was 1 fold enrichment (6-mer frequency, TF over GST control). Further, the binding signal with ELK3 was 1.07 fold enrichment (6-mer frequency, TF over GST control); with ETV5, 1.09 fold enrichment (6-mer frequency, TF over GST control); with SPIC it was 1.05 fold enrichment (6-mer frequency, TF over GST control); with ETS2, 1.04 fold enrichment (6-mer frequency, TF over GST control); in the assay with ELF5, 1.1 fold enrichment (6-mer frequency, TF over GST control); with ETV3 it was 1.05 fold enrichment (6-mer frequency, TF over GST control). Moreover, the binding signal in the assay with ETV6 is 1.03 fold enrichment (6-mer frequency, TF over GST control).

The values are drawn from article PMC7862700, “An all-to-all approach to the identification of sequence-specific readers for epigenetic DNA modifications on cytosine”.
